# Experimental data reported in PubChem BioAssay (EPA / NIEHS).
# Records with an inconclusive call do not appear. Active and inactive are the calls of the source. How the source made its calls: active means hit-call score of the fitted dose curve at least 0.9, where 1 is the maximum; inconclusive means response in the unintended direction; inactive means score below 0.9.
# Legend:
# [1] = biological target: Cellular tumor antigen p53 (Homo sapiens) (UniProt P04637); experiment: TOX21_p53_BLA_p4_ratio: Tox21 HCT-116 p53 Agonism Beta-lactamase Assay, Ratio, Phase 4 (AID 2283601)
# Outline: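 HCT116 cells carrying an inducible beta-lactamase reporter were plated at 4000 cells/well, rested 5 h, then exposed to compounds in DMSO (217-fold dilution) for 16 h at 37C. CCF4-AM substrate was loaded 2 h at room temperature; 460/530 nm emission ratio scored gain-of-signal versus DMSO.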
# [2] = Tanguay_ZF_120hpf_MORT_legacy: (Legacy) Oregon State University Tanguay Lab 120 Hour Post-fertilization zebrafish Assay for Mortality (AID 2283633);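 on AC50: fitted as increase in binary mortality versus DMSO negative control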
# Outline: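 Dechorionated Tropical 5D wild-type zebrafish embryos, one per well from 6 hpf, static exposure in 0.64% DMSO at 28C until 120 hpf. Mortality scored as binary by brightfield microscopy at 24 and 120 hpf.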
# [3] = Tanguay_ZF_120hpf_YSE_legacy: (Legacy) Oregon State University Tanguay Lab 120 Hour Post-fertilization zebrafish Assay for Yolk Sac Edema (AID 2283634);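 on AC50: actives raise the incidence of yolk sac edema above the DMSO baseline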
# Outline: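 Dechorionated Tropical 5D wild-type zebrafish embryos were exposed statically, one per well, from 6 to 120 hpf at 28C in 0.64% DMSO. Yolk sac edema was scored present/absent by brightfield at 120 hpf, and dead embryos were excluded.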
# [4] = Tanguay_ZF_120hpf_AXIS_legacy: (Legacy) Oregon State University Tanguay Lab 120 Hour Post-fertilization zebrafish Assay for Body Axis Malformation (AID 2283635);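 on AC50: potency for an increased fraction of larvae scored with body axis malformation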
# Outline: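 Dechorionated wild-type Tropical 5D zebrafish embryos, one per well, statically exposed from 6 hpf to 120 hpf at 28C in 0.64% DMSO final. Body axis malformation scored present/absent by brightfield microscopy at 120 hpf; dead embryos excluded.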
# [5] = Tanguay_ZF_120hpf_EYE_legacy: (Legacy) Oregon State University Tanguay Lab 120 Hour Post-fertilization zebrafish Assay for Eye Malformation (AID 2283636);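 further: binary presence or absence of eye malformation scored by brightfield in 120 hpf larvae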
# Outline: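 Dechorionated wild-type Tropical 5D zebrafish embryos were exposed statically from 6 hpf, one per well, to 120 hpf at 28C in sealed, foil-covered plates with 0.64% DMSO. Eye malformation was scored present/absent by brightfield microscopy against DMSO controls.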
# [6] = Tanguay_ZF_120hpf_SNOU_legacy: (Legacy) Oregon State University Tanguay Lab 120 Hour Post-fertilization zebrafish Assay for Snout Malformation (AID 2283637)
# Outline: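 Tropical 5D wild-type zebrafish embryos, dechorionated with pronase at 4 hpf, were exposed singly from 6 hpf to 120 hpf statically at 28C in 0.64% DMSO. Snout malformation was scored present/absent by brightfield microscopy, fitted against DMSO.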
# [7] = Tanguay_ZF_120hpf_JAW_legacy: (Legacy) Oregon State University Tanguay Lab 120 Hour Post-fertilization zebrafish Assay for Jaw Malformation (AID 2283638);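 on AC50: active means more embryos with jaw malformation than DMSO controls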
# Outline: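 Dechorionated Tropical 5D wild-type zebrafish embryos, one per well, exposed statically from 6 hpf to 120 hpf at 28C in 0.64% DMSO. Jaw malformation was scored by brightfield microscopy as present or absent. It was not scored in dead embryos.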
# [8] = Tanguay_ZF_120hpf_OTIC_legacy: (Legacy) Oregon State University Tanguay Lab 120 Hour Post-fertilization zebrafish Assay for Otic Vesicle Malformation (AID 2283639)
# Outline: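 Tropical 5D wild-type zebrafish embryos were exposed statically in sealed, foil-covered plates at 28C until 120 hpf, with 0.64% (vol/vol) DMSO final. Otic vesicle malformation was scored present/absent by brightfield microscopy, with DMSO as baseline.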
# [9] = Tanguay_ZF_120hpf_PE_legacy: (Legacy) Oregon State University Tanguay Lab 120 Hour Post-fertilization zebrafish Assay for Pericardial Edema (AID 2283640);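 on AC50: potency for increased incidence of pericardial edema versus DMSO baseline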
# Outline: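 Tropical 5D wild-type zebrafish embryos were statically exposed until 120 hpf at 28C, with 0.64% DMSO final. Pericardial edema was scored by brightfield as present or absent; endpoints were not scored in dead embryos.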
# [10] = Tanguay_ZF_120hpf_BRAI_legacy: (Legacy) Oregon State University Tanguay Lab 120 Hour Post-fertilization zebrafish Assay for Brain Malformation (AID 2283641)
# Outline: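 Tropical 5D wild-type zebrafish embryos exposed statically until 120 hpf at 28C, 0.64% DMSO final, sealed and dark. Brain malformation scored present/absent by brightfield at 120 hpf; dead embryos excluded. Trimethyltin chloride 5uM positive control.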
# [11] = Tanguay_ZF_120hpf_SOMI_legacy: (Legacy) Oregon State University Tanguay Lab 120 Hour Post-fertilization zebrafish Assay for Somite Malformation (AID 2283647)
# Outline: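 Dechorionated Tropical 5D wild-type zebrafish embryos, one per well from 6 hpf, statically exposed at 28C to 120 hpf in 0.64% DMSO; somite malformation scored present/absent by brightfield; trimethyltin 5 uM positive control; dead embryos not scored.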
# [12] = Tanguay_ZF_120hpf_CFIN_legacy: (Legacy) Oregon State University Tanguay Lab 120 Hour Post-fertilization zebrafish Assay for Caudal Fin Malformation (AID 2283649)
# Outline: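 Dechorionated Tropical 5D wild-type embryos, one per well from 6 hpf, static exposure to 120 hpf at 28C in 0.64% DMSO. Caudal fin malformation scored by brightfield as present/absent; not scored in dead embryos.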
# [13] = Tanguay_ZF_120hpf_CIRC_legacy: (Legacy) Oregon State University Tanguay Lab 120 Hour Post-fertilization zebrafish Assay for Circulatory Malformation (AID 2283651)
# Outline: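 Tropical 5D wild-type embryos, dechorionated with pronase at 4 hpf, were placed singly in wells at 6 hpf and exposed statically at 28C to 120 hpf (0.64% DMSO final). Circulatory malformation was scored present/absent by brightfield microscopy.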
# [14] = Tanguay_ZF_120hpf_SWIM_legacy: (Legacy) Oregon State University Tanguay Lab 120 Hour Post-fertilization zebrafish Assay for Swim Bladder Malformation (AID 2283654);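 further: swim bladder malformation in each larva scored yes or no under brightfield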
# Outline: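 Dechorionated Tropical 5D wild-type embryos, placed singly from 6 hpf, were statically exposed at 28C to 120 hpf with 0.64% DMSO final; swim bladder malformation was scored present/absent by brightfield microscopy, gain of signal relative to DMSO controls.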
# [15] = Tanguay_ZF_120hpf_TRUN_legacy: (Legacy) Oregon State University Tanguay Lab 120 Hour Post-fertilization zebrafish Assay for Truncated Body (AID 2283655)
# Outline: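 Dechorionated Tropical 5D wild-type embryos placed singly from 6 hpf and statically exposed to 120 hpf at 28C, final DMSO 0.64%. Truncated body scored as present/absent by brightfield; not scored in dead embryos.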
# [16] = Tanguay_ZF_120hpf_PIG_legacy: (Legacy) Oregon State University Tanguay Lab 120 Hour Post-fertilization zebrafish Assay for Pigmentation Malformation (AID 2283650)
# Outline: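 Tropical 5D wild-type zebrafish embryos, dechorionated with pronase at 4 hpf, were exposed singly from 6 hpf to 120 hpf statically at 28C in sealed, dark plates with 0.64% DMSO; pigmentation scored present/absent by brightfield microscopy, fitted against DMSO.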
# Cellular tumor antigen p53 (Homo sapiens), sequence (P04637 whole entry, looked up): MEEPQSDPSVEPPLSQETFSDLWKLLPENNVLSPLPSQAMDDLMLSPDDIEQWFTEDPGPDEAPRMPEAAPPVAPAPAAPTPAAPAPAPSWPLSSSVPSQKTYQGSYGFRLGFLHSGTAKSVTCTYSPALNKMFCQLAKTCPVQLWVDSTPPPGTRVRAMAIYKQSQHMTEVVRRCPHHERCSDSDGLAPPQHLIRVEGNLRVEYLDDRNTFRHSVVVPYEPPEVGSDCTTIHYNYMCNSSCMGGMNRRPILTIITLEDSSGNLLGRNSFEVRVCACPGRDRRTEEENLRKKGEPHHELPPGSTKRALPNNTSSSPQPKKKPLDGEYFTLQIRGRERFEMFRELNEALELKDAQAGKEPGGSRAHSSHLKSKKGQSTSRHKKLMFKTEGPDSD
compound,measurement,setting,value
CCCCOC(=O)c1ccccc1C(=O)OCCCC,outcome,[1],inactive
same,outcome,[2],inactive
same,outcome,[3],inactive
same,outcome,[4],inactive
same,outcome,[5],inactive
same,outcome,[6],inactive
same,outcome,[7],inactive
same,outcome,[8],inactive
same,outcome,[9],inactive
same,outcome,[10],inactive
same,outcome,[11],inactive
same,outcome,[12],inactive
same,outcome,[13],inactive
same,outcome,[14],inactive
same,outcome,[15],inactive
CON(C)C(=O)Nc1ccc(Cl)c(Cl)c1,outcome,[1],inactive
same,outcome,[2],inactive
same,outcome,[3],inactive
same,outcome,[4],inactive
same,outcome,[5],inactive
same,outcome,[6],inactive
same,outcome,[7],inactive
same,outcome,[8],inactive
same,outcome,[9],inactive
same,outcome,[10],inactive
same,outcome,[11],inactive
same,outcome,[12],inactive
same,outcome,[13],inactive
same,outcome,[14],inactive
same,outcome,[15],inactive
CCCN(CCC)c1c([N+](=O)[O-])cc(S(N)(=O)=O)cc1[N+](=O)[O-],outcome,[2],inactive
same,outcome,[3],inactive
same,outcome,[4],inactive
same,outcome,[5],inactive
same,outcome,[6],inactive
same,outcome,[7],inactive
same,outcome,[8],inactive
same,outcome,[9],inactive
same,outcome,[10],inactive
same,outcome,[11],inactive
same,outcome,[12],inactive
same,outcome,[13],inactive
same,outcome,[14],inactive
same,outcome,[15],inactive
CC1COC(Cn2cncn2)(c2ccc(Oc3ccc(Cl)cc3)cc2Cl)O1 (stereo not drawn),AC50,[1],90.3 µM (active)
same,outcome,[2],inactive
same,AC50,[3],8.51 µM (active)
same,outcome,[6],inactive
same,AC50,[7],26.6 µM (active)
same,outcome,[8],inactive
same,outcome,[9],inactive
same,outcome,[11],inactive
same,outcome,[13],inactive
same,outcome,[14],inactive
CC(Oc1ccc(Cl)cc1Cl)C(=O)O (stereo not drawn),outcome,[1],inactive
same,outcome,[2],inactive
same,outcome,[3],inactive
same,outcome,[4],inactive
same,outcome,[5],inactive
same,outcome,[6],inactive
same,outcome,[8],inactive
same,outcome,[9],inactive
same,outcome,[10],inactive
same,outcome,[12],inactive
same,outcome,[13],inactive
same,outcome,[14],inactive
Cc1c(F)c(F)c(COC(=O)C2C(/C=C(\Cl)C(F)(F)F)C2(C)C)c(F)c1F (stereo not drawn),outcome,[2],inactive
same,AC50,[3],1.79 µM (active)
same,AC50,[4],3.4 µM (active)
same,AC50,[5],3.05 µM (active)
same,AC50,[6],4.35 µM (active)
same,AC50,[7],2.75 µM (active)
same,AC50,[8],3.67 µM (active)
same,AC50,[9],5.03 µM (active)
same,AC50,[10],2.6 µM (active)
same,outcome,[11],inactive
same,outcome,[12],inactive
same,outcome,[13],inactive
same,outcome,[14],inactive
same,AC50,[15],2.36 µM (active)
C#CCOS(=O)OC1CCCCC1Oc1ccc(C(C)(C)C)cc1 (stereo not drawn),outcome,[1],inactive
same,outcome,[2],inactive
same,outcome,[3],inactive
same,outcome,[4],inactive
same,outcome,[6],inactive
same,outcome,[7],inactive
same,outcome,[8],inactive
same,outcome,[9],inactive
same,outcome,[10],inactive
same,outcome,[11],inactive
same,outcome,[12],inactive
same,outcome,[13],inactive
same,outcome,[14],inactive
O=C(Nc1ccccc1)Nc1ccnc(Cl)c1,AC50,[1],41 µM (active)
same,outcome,[2],inactive
same,outcome,[3],inactive
same,outcome,[4],inactive
same,outcome,[7],inactive
same,outcome,[8],inactive
same,AC50,[9],50.5 µM (active)
same,outcome,[10],inactive
same,outcome,[11],inactive
same,outcome,[12],inactive
same,outcome,[13],inactive
same,outcome,[14],inactive
COc1ccc(C(c2ccc(OC)cc2)C(Cl)(Cl)Cl)cc1,outcome,[1],inactive
same,outcome,[2],inactive
same,outcome,[3],inactive
same,outcome,[4],inactive
same,outcome,[5],inactive
same,outcome,[6],inactive
same,outcome,[7],inactive
same,outcome,[9],inactive
same,outcome,[10],inactive
same,outcome,[11],inactive
same,outcome,[12],inactive
same,outcome,[13],inactive
same,outcome,[14],inactive
same,outcome,[15],inactive
COC(=O)C=C(C)OP(=O)(OC)OC,outcome,[1],inactive
same,outcome,[2],inactive
same,outcome,[3],inactive
same,outcome,[4],inactive
same,outcome,[5],inactive
same,outcome,[6],inactive
same,outcome,[7],inactive
same,outcome,[9],inactive
same,outcome,[10],inactive
same,outcome,[11],inactive
same,outcome,[12],inactive
same,outcome,[13],inactive
same,outcome,[14],inactive
same,outcome,[15],inactive
COc1cnc(OC)n2nc(NS(=O)(=O)c3c(OCC(F)F)cccc3C(F)(F)F)nc12,outcome,[1],inactive
same,outcome,[2],inactive
same,outcome,[4],inactive
same,outcome,[5],inactive
same,outcome,[6],inactive
same,outcome,[7],inactive
same,outcome,[8],inactive
same,outcome,[9],inactive
same,outcome,[11],inactive
same,outcome,[12],inactive
same,outcome,[16],inactive
same,outcome,[13],inactive
same,outcome,[14],inactive
same,outcome,[15],inactive
CC(C)(C)c1ccc(CSc2cnn(C(C)(C)C)c(=O)c2Cl)cc1,outcome,[1],inactive
same,AC50,[2],25.1 µM (active)
same,outcome,[3],inactive
same,outcome,[4],inactive
same,outcome,[5],inactive
same,outcome,[6],inactive
same,outcome,[7],inactive
same,outcome,[8],inactive
same,outcome,[9],inactive
same,outcome,[10],inactive
same,outcome,[12],inactive
same,outcome,[13],inactive
same,outcome,[14],inactive
same,outcome,[15],inactive
Cc1cc(Cl)ccc1OCC(=O)O,outcome,[1],inactive
same,outcome,[2],inactive
same,outcome,[3],inactive
same,outcome,[4],inactive
same,outcome,[5],inactive
same,outcome,[6],inactive
same,outcome,[7],inactive
same,outcome,[8],inactive
same,outcome,[9],inactive
same,outcome,[10],inactive
same,outcome,[11],inactive
same,outcome,[12],inactive
same,outcome,[14],inactive
same,outcome,[15],inactive
N#CC(CCc1ccc(Cl)cc1)(Cn1cncn1)c1ccccc1 (stereo not drawn),AC50,[1],71.5 µM (active)
same,outcome,[2],inactive
same,outcome,[3],inactive
same,outcome,[4],inactive
same,outcome,[6],inactive
same,outcome,[7],inactive
same,outcome,[8],inactive
same,outcome,[9],inactive
same,outcome,[10],inactive
same,outcome,[11],inactive
same,outcome,[12],inactive
same,outcome,[13],inactive
same,outcome,[14],inactive
